From PMC5540273 (PLoS ONE, 2017)

Columns and labels:
Settings in all cases: concentration: 1 μM, replicates: in singlicate; n = 1
[1] = tested on: QSK
[2] = tested on: RAF1
[3] = tested on: RET
[4] = tested on: RIOK1
[5] = tested on: RIOK2
[6] = tested on: RIOK3
[7] = tested on: RIPK1
[8] = tested on: RIPK2
[9] = tested on: RIPK4
[10] = tested on: RIPK5
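Further: KINOMEscan kinase panel screen.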

| SMILES | %Inh [1] [%] | %Inh [2] [%] | %Inh [3] [%] | %Inh [4] [%] | %Inh [5] [%] | %Inh [6] [%] | %Inh [7] [%] | %Inh [8] [%] | %Inh [9] [%] | %Inh [10] [%] |
| --- | --- | --- | --- | --- | --- | --- | --- | --- | --- | --- |
| O=C(O)COc1ncnc2cc(-c3ccc4[nH]ncc4c3)sc12 | 0 | 1 | 11 | 0 | 16 | 0 | 0 | 0 | 30 | 6 |
| O=C(Nc1ccccc1)Nc1cccc(Oc2ccc3nccn3n2)c1 | 0 | 21 | 8 | 48 | 0 | 15 | 2 | 0 | 0 | 0 |
| COc1cc2nccc(Nc3ccc(NC(=O)c4ccc(C)cc4)c(O)c3)c2cc1OC.Cl [GW440132] | 2 | 5 | 49 | 46 | 13 | 0 | 4 | 17 | 0 | 0 |
| Cc1cccc(-c2nc(C)cc(Nc3ccncc3)n2)n1 [GSK257997] | 0 | 100 | 18 | 20 | 16 | 14 | 8 | 19 | 7 | 0 |
| NC(=O)c1nnc2ccccc2c1N | 22 | 19 | 8 | 64 | 44 | 57 | 0 | 0 | 45 | 0 |
| Cn1ccc2ncnc(Oc3ccc(Nc4nc5ccccc5[nH]4)cc3)c21 | 0 | 0 | 0 | 0 | 0 | 0 | 0 | 0 | 0 | 0 |
| Cn1ccc2ncnc(Oc3ccc(NC(=O)Nc4ccccc4)cc3)c21 | 0 | 0 | 17 | 19 | 12 | 29 | 5 | 26 | 0 | 0 |
| O=C1NC(=O)C(N2CCc3ccccc32)=C1c1ccccc1Cl [SB-373598] | 4 | 25 | 3 | 19 | 4 | 1 | 0 | 10 | 12 | 0 |
| Fc1cccc(COc2nnc(-c3ccc4c(c3)CCO4)o2)c1 | 7 | 4 | 5 | 9 | 0 | 0 | 0 | 0 | 0 | 15 |
| COC(=O)c1c(-c2ccccc2)c2cc(C(=O)O)ccc2c(=O)n1Cc1ccccc1 | 0 | 81 | 21 | 0 | 26 | 11 | 0 | 0 | 0 | 0 |
| COc1cccc(-c2cc(-c3c[nH]nc3-c3ccccn3)ccn2)c1 [GW680338] | 17 | 25 | 21 | 1 | 3 | 91.4 | 19 | 27 | 0 | 5 |
| Fc1cc(Cl)ccc1Nc1ccnc2cc(-c3ccc(CN4CCCCC4)o3)ccc12 [GW560116] | 29 | 8 | 22 | 12 | 0 | 0 | 8 | 61 | 0 | 0 |
| CS(=O)(=O)c1ccc(-c2nc3n(c2-c2ccncc2)CCC3)cc1 [SKF-105942] | 0 | 16 | 0 | 0 | 0 | 0 | 0 | 0 | 100 | 2 |
| CC1=C(C(=O)Nc2cc3cn[nH]c3cc2F)C(c2ccc(C(F)(F)F)cc2)CC(=O)N1 (stereo not shown) [GSK429286] | 14 | 5 | 44 | 34 | 23 | 0 | 0 | 12 | 13 | 1 |
| Cl.Oc1ccc(-c2nc(-c3ccccc3)[nH]c2-c2ccncc2)cc1 [SB-428218] | 0 | 61 | 26 | 0 | 0 | 0 | 0 | 22 | 14 | 0 |
| Cc1cc(-c2ccc3c(c2)CC[C@@H](N[C@@H](C)c2ccccc2)C3)cnc1N.Cl [GW412617] | 0 | 19 | 0 | 44 | 85 | 32 | 50 | 15 | 13 | 7 |
| Cc1c(O)cccc1Nc1ccnc2ccc(C(F)(F)F)cc12.Cl [GW466413] | 3 | 23 | 24 | 34 | 2 | 0 | 3 | 21 | 0 | 0 |
| Cc1cccc(-c2nc(Nc3cccc(C(N)=O)c3)c3ccccc3n2)n1 [GW876019] | 0 | 17 | 0 | 50 | 0 | 26 | 19 | 0 | 0 | 0 |
| COc1ccccc1-c1ccc2c(NC(=O)C3CC3)n[nH]c2n1 [SB-711239] | 16 | 38 | 11 | 20 | 9 | 0 | 10 | 33 | 0 | 0 |
| CCn1c(-c2ccccn2)nc2cnccc21 [SB-736398] | 0 | 18 | 24 | 4 | 0 | 0 | 0 | 0 | 15 | 0 |

| SMILES | %Inh [1] [%] | %Inh [2] [%] | %Inh [3] [%] | %Inh [4] [%] | %Inh [5] [%] | %Inh [6] [%] | %Inh [7] [%] | %Inh [8] [%] | %Inh [9] [%] | %Inh [10] [%] |
| --- | --- | --- | --- | --- | --- | --- | --- | --- | --- | --- |
| COc1cccc(NC(=O)NC2CCN(c3ccnc(Nc4ccc(F)cc4)n3)C2)c1 (stereo not shown) [GSK1379721] | 3 | 3 | 0 | 16 | 0 | 13 | 29 | 2 | 17 | 18 |
| Cc1ccccc1-n1cnc2c(N)ncnc21 [SKF-97510] | 0 | 0 | 17 | 0 | 0 | 0 | 10 | 0 | 0 | 0 |
| COc1ccccc1CNC(=O)c1cc(C(=O)c2ccccc2C)c[nH]1 [GSK364507] | 8 | 25 | 14 | 30 | 0 | 1 | 0 | 9 | 19 | 0 |
| CN1C(=O)C(Nc2ccc(Cl)c(C(=O)O)c2)=C(c2ccc(Cl)cc2)C1=O [SB-404290] | 40 | 0 | 0 | 0 | 0 | 18 | 0 | 0 | 18 | 17 |
| COc1ccc2nc(-c3cccc(C)n3)nc(Nc3ccncc3)c2c1 [GSK204919] | 0 | 6 | 18 | 24 | 0 | 16 | 0 | 33 | 5 | 0 |
| O=S(=O)(c1ccc(-c2ccnc3[nH]ccc23)cc1)N1CCCC1 [GSK846226] | 0 | 0 | 7 | 86 | 85 | 89 | 8 | 5 | 8 | 16 |
| CC(=O)Nc1nc2cnc(Nc3cc(NC(=O)c4cccc(CCC#N)c4)ccc3C)nc2s1 | 0 | 88 | 51 | 0 | 17 | 10 | 0 | 0 | 0 | 5 |
| O=c1cc(N2CCOCC2)nc2n(Cc3cccc(Cl)c3Cl)ccn12 [GSK2286295] | 1 | 7 | 1 | 42 | 56 | 19 | 0 | 6 | 6 | 0 |
| O=C(Nc1n[nH]c2nc(-c3nccs3)c(Br)cc12)C1CCCC1 [SB-742609] | 0 | 25 | 0 | 2 | 0 | 0 | 0 | 4 | 21 | 1 |
| COc1cc(Nc2nccc(N3CCC(NC(=O)Nc4cc(C)ccc4C)C3)n2)cc(OC)c1OC (stereo not shown) [GSK1379762] | 0 | 19 | 25 | 60 | 6 | 34 | 4 | 8 | 18 | 0 |
| Cc1cccc(-c2nc(Nc3ccc4[nH]ncc4c3)c3ccccc3n2)n1 [GW857175] | 4 | 8 | 13 | 39 | 8 | 29 | 0 | 0 | 44 | 35 |
| Cc1ccc(-c2cc(-c3c[nH]nc3-c3ccccn3)ccn2)cc1 [GW684088] | 0 | 21 | 6 | 18 | 0 | 3 | 28 | 27 | 0 | 3 |
| CC(C)(C)c1ccc(C(=O)Nc2cn3cc(-c4cccnc4)ccc3n2)cc1 | 0 | 0 | 14 | 34 | 33 | 9 | 27 | 26 | 0 | 17 |
| Cl.NC(=O)c1cccc(Nc2nccc(Nc3ccc(Oc4cccc(Cl)c4)c(Cl)c3)n2)c1 [GW659008] | 9 | 0 | 3 | 37 | 21 | 23 | 27 | 95.8 | 72 | 0 |
| C[C@@H]1CCCCN1c1cc(-c2ccc3c(N)n[nH]c3c2)nc(N)n1 [GSK2258759] | 0 | 3 | 6 | 47 | 1 | 19 | 0 | 11 | 20 | 0 |
| Cc1cccc(-c2nc(Nc3ccncc3)c3ccccc3n2)n1 [GW855857] | 0 | 39 | 9 | 0 | 0 | 35 | 4 | 71 | 0 | 0 |
| Cc1cc(N2Cc3ccccc3C2)nc(Nc2ccc(S(=O)(=O)N3CCOCC3)cc2)n1.Cl [GSK1669917] | 2 | 0 | 0 | 24 | 0 | 25 | 0 | 0 | 98.9 | 6 |
| Cc1cccc(-c2cc(Nc3ccncc3)c3ccccc3n2)n1 [GSK223675] | 0 | 6 | 0 | 19 | 0 | 29 | 0 | 6 | 21 | 6 |
| O=C(Nc1n[nH]c2nc(-c3nccs3)c(Br)cc12)C1CC1 [SB-742251] | 19 | 8 | 12 | 30 | 0 | 29 | 15 | 10 | 17 | 0 |
| CN(C)CCN(C)C(=O)c1cc(-c2ccncc2)c(-c2ccc(Cl)c(O)c2)o1.Cl.Cl [SB-710397] | 0 | 87 | 24 | 37 | 0 | 0 | 0 | 59 | 14 | 0 |
